The results in this text go back to ChEMBL document CHEMBL1961873, “Compounds: GSK PKIS; Assays: Nanosyn kinase panel” (2012).

Assay [1] has as its target T1, 3-phosphoinositide-dependent protein kinase 1 (Homo sapiens) (UniProt O15530).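 Also: values are mean inhibition of PDK1.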
T1 sequence (whole entry): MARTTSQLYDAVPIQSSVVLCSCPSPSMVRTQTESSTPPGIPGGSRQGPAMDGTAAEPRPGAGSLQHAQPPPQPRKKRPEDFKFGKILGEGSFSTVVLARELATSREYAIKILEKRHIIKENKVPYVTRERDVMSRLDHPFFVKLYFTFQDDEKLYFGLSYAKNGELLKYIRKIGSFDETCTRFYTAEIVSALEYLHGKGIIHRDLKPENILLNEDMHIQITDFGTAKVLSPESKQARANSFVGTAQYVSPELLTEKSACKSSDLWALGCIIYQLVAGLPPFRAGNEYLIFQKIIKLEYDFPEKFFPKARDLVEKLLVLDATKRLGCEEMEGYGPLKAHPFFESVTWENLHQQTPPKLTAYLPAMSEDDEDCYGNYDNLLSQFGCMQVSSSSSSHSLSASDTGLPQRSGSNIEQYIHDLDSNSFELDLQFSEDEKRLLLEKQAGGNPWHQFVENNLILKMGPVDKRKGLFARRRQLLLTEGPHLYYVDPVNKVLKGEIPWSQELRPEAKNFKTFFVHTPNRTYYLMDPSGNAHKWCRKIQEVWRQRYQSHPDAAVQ
The settings on record: at 0.1 µM.

Assay [2] concerns the target cAMP-dependent protein kinase catalytic subunit alpha (Homo sapiens) (UniProt P17612). The settings on record: at 0.1 µM.
Assay [3] has the same target. The settings on record: at 1 µM.
Assay [4] deals with Protein kinase C alpha type (Homo sapiens) (UniProt P17252). The note with it: at 0.1 µM.
The target is the same in assay [5]. The note with it: at 1 µM.
In assay [6] the target is Protein kinase C beta type (Homo sapiens) (UniProt P05771). The note with it: at 0.1 µM.
Chain of Protein kinase C beta type (Homo sapiens) (P05771 2-671 limits assumed): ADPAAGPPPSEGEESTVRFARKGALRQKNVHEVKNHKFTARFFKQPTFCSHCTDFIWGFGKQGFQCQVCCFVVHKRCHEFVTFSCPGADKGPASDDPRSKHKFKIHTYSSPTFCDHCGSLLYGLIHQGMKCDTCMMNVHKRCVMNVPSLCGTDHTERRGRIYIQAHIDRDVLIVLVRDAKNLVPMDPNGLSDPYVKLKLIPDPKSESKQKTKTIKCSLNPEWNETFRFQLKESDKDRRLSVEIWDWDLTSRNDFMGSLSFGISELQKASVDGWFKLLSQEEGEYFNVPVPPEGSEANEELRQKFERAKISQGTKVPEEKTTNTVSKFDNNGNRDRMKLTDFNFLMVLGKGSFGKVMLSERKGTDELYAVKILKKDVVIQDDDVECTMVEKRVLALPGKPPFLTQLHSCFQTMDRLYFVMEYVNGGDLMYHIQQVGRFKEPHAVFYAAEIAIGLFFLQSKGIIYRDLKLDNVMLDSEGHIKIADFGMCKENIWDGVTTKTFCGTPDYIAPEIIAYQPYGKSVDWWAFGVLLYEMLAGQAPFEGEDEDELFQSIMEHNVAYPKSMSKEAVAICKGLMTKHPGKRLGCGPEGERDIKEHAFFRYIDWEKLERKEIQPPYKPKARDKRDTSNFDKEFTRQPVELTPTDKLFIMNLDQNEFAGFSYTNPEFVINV
The target is the same in assay [7]. The settings on record: at 1 µM.
The target of assay [8] is Protein kinase C eta type (Homo sapiens) (UniProt P24723). The settings on record: at 0.1 µM.
Chain of Protein kinase C eta type (Homo sapiens) (P24723 whole entry): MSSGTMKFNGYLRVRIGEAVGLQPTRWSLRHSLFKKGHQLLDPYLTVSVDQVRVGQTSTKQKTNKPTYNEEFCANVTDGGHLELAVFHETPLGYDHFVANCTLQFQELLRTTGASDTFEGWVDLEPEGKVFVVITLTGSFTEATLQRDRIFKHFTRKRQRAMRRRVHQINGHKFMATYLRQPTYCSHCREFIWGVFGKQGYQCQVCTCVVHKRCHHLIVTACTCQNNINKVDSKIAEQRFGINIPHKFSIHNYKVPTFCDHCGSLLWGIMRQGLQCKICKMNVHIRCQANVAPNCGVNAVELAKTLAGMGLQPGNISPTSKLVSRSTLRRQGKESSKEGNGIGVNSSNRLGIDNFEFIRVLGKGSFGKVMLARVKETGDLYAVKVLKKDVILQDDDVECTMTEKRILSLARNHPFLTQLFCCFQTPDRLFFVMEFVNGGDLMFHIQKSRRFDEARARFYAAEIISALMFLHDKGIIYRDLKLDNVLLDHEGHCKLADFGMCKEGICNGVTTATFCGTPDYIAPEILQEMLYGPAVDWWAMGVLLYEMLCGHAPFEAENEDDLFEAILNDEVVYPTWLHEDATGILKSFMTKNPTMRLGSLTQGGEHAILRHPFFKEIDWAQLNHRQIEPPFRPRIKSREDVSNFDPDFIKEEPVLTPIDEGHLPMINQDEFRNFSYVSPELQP
Assay [9] shares this target. The settings on record: at 1 µM.
The target of assay [10] is Protein kinase C gamma type (Homo sapiens) (UniProt P05129). The note with it: at 0.1 µM.
Assay [11] has the same target. The note with it: at 1 µM.
In assay [12] the target is T2, Protein kinase C iota type (Homo sapiens) (UniProt P41743).
T2 sequence (whole entry): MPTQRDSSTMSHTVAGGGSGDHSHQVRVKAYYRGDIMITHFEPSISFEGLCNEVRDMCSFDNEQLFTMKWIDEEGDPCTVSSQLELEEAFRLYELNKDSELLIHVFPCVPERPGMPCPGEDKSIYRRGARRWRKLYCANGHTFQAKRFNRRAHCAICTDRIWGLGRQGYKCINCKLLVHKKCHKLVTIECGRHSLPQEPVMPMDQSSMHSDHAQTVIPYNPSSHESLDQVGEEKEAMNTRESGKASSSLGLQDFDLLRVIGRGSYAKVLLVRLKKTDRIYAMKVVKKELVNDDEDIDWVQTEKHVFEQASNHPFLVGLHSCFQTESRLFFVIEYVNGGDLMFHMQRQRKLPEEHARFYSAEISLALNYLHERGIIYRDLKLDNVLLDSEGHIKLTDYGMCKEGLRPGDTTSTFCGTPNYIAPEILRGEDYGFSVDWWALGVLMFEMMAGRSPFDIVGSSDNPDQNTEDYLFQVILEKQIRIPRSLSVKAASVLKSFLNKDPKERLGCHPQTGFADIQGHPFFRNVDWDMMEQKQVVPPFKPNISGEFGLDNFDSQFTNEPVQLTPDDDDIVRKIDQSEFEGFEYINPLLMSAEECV
The note with it: at 0.1 µM.

Assay [13] addresses T2, Protein kinase C iota type (Homo sapiens). The note with it: at 1 µM.
The target of assay [14] is Protein kinase C theta type (Homo sapiens) (UniProt Q04759). The settings on record: at 0.1 µM.
Chain of Protein kinase C theta type (Homo sapiens) (Q04759 whole entry, looked up): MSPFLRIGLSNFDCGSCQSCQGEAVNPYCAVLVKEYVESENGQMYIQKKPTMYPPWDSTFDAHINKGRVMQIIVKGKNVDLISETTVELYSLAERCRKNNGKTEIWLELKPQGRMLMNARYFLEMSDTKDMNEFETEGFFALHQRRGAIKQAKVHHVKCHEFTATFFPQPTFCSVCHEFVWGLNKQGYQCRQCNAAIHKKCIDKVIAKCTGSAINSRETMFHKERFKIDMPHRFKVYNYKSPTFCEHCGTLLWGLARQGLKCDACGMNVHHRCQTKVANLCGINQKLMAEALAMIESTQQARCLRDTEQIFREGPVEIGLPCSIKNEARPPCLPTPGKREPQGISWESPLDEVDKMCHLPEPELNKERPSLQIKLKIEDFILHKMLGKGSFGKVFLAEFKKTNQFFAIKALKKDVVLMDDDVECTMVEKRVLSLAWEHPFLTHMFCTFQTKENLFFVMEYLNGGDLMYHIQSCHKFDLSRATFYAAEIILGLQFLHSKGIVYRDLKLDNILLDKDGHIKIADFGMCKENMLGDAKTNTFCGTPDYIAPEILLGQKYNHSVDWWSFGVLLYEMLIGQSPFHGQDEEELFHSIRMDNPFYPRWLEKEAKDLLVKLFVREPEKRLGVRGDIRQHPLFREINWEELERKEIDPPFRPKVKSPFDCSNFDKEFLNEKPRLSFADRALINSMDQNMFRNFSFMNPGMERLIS
Assay [15] shares this target. The note with it: at 1 µM.
Assay [16] has as its target Protein kinase C beta type (Homo sapiens) (UniProt P05771). The settings on record: at 0.1 µM. This is another data set of the same source.
Assay [17] has the same target. The note with it: at 1 µM. This is another data set of the same source.
The target of assay [18] is T3, Serine/threonine-protein kinase D1 (Homo sapiens) (UniProt Q15139).
T3 sequence (whole entry): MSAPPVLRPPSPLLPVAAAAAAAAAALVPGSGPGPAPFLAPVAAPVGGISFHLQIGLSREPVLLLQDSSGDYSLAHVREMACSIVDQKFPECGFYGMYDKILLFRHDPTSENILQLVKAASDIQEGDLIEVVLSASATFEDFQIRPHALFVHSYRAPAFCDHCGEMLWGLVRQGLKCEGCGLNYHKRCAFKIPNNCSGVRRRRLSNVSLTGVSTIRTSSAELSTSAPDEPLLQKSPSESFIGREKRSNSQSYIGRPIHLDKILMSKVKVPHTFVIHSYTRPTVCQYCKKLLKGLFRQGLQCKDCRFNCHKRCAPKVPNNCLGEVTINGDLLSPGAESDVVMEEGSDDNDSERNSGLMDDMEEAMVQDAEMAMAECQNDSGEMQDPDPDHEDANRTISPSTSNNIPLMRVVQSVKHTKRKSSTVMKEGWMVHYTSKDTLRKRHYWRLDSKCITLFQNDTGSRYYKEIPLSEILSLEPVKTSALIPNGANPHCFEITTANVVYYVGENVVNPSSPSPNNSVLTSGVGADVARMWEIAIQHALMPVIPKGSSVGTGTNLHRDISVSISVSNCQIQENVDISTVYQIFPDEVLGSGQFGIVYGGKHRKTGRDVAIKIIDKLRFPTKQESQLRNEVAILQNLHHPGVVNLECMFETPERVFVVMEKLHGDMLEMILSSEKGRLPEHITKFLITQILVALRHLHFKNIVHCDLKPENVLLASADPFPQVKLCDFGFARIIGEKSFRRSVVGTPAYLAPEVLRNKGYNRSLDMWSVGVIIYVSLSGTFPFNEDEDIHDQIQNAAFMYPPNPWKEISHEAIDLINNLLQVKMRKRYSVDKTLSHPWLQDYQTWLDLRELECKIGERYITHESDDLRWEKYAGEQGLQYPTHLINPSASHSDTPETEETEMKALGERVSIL
The note with it: at 0.1 µM.

In assay [19] the target is T3, Serine/threonine-protein kinase D1 (Homo sapiens). The settings on record: at 1 µM.
Assay [20] addresses T4, Serine/threonine-protein kinase D2 (Homo sapiens) (UniProt Q9BZL6).
T4 sequence (whole entry): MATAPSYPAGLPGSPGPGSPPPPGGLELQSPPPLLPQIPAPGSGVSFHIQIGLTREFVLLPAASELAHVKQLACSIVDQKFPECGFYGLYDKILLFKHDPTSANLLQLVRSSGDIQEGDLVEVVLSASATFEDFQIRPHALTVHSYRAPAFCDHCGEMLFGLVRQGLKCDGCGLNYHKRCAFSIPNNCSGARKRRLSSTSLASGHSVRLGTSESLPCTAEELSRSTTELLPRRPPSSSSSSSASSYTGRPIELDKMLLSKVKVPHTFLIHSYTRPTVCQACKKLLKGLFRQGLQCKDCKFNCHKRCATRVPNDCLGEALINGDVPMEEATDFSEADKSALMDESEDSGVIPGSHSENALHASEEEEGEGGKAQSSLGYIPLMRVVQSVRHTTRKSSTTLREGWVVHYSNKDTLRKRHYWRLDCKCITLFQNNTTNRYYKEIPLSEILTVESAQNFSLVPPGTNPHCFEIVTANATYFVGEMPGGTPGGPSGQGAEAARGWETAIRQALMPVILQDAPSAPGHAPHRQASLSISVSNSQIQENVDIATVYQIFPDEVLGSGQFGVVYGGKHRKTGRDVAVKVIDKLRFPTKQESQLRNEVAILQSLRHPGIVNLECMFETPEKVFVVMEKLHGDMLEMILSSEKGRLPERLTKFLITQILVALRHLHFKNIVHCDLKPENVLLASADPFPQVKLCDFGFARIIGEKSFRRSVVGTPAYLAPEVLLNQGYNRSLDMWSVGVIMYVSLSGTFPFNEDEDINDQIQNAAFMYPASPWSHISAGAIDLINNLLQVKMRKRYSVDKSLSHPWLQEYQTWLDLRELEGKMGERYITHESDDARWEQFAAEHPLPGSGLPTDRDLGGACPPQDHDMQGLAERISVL
The note with it: at 0.1 µM.

In the case of `O=C1NC(=O)C(c2ccccc2Cl)=C1Nc1cccc(O)c1`, the inhibition amounted to 0.81% in [1]; 1.52% in assay [2]; 2.92% in [3]; 0.83% in assay [4]; 3.41% in assay [5]; 0.31% in assay [6]. The inhibition in assay [7] was 5.5%; in assay [8], 2.05%; in [9], 5.24%; in assay [10], -3.81%; in assay [11], 1.06%; in assay [12], 1.73%. In addition, the inhibition in assay [13] stood at 3.13%; in assay [14], 1.38%; in assay [15], 3.85%; in assay [16], 2.15%; in assay [17], 14.5%; in [18], 2.34%. In addition, the figures for the inhibition in [19] and in [20] were 4.55% and 1.91%, respectively.
On to `CS(=O)(=O)CCN(CC#N)Cc1ccc(-c2ccc3ncnc(Nc4ccc(OCc5cccc(F)c5)c(Cl)c4)c3c2)o1`, for which the inhibition in [1] was 0.12%; in [2], -3.08%; in assay [3], -3.11%; in assay [4] it was -3.93%; in [5], -3.34%; in assay [6], -0.34%. Further, the inhibition in assay [7] was -1.95%; in [8], 2.38%; in assay [9] it was 1.49%; in assay [10], -0.22%; in assay [11], -0.45%; in [12], 1.19%. The inhibition in [13] is 0.81%; in assay [14], 0.98%; in [15] it was 0.92%; in assay [16], 0.59%; in assay [17] it was 0.66%; in [18], -2.21%. In addition, the inhibition is -3.04% in [19] and -2.89% in assay [20].
As for `COc1ccc(-c2ccncc2)cc1C(N)=O`, the inhibition was 1.13% in [1]; 2.54% in [2]; 3.05% in [3]; 1.07% in [4]; 1.9% in [5]; -0.74% in [6]. Besides, the inhibition in assay [7] amounted to 0.96%; in [8] it was 3.72%; in [9], 6.14%; in assay [10], 2.34%; in [11] it was 1.71%; in [12] it was 0.36%. The inhibition in [13] stood at 1.27%; in assay [14] it was 2.73%; in [15], 4.84%; in [16] it was 0.88%; in assay [17], 2.35%; in [18] it was 5.51%. Besides, the figures for the inhibition in assay [19] and in assay [20] were 15.2% and 4.91%, respectively.
Regarding `COC(=O)Nc1nc2cc(Oc3ccc(NC(=O)Nc4cccc(C(=O)O)c4)cc3)ccc2[nH]1`, the inhibition was 2.53% in [1]; -3.91% in assay [2]; 0.18% in assay [3]; -3.01% in assay [4]; -3.65% in assay [5]; 0.02% in assay [6]. Further, the inhibition was 1.6% in assay [7]; -0.35% in [8]; 3.15% in assay [9]; 2.38% in [10]; -0.24% in [11]; 0.47% in [12]. Moreover, the inhibition in assay [13] is -1.28%; in assay [14], 0.18%; in assay [15], 2.02%; in assay [16], -0.5%; in [17], 0.44%; in assay [18] it was -1.35%. Moreover, the inhibition was -1.96% in assay [19] and -3.05% in assay [20].
As for `CCN1CCC(CC(=O)Nc2n[nH]c3nc(-c4cccs4)c(Br)cc23)CC1`, the inhibition in assay [1] was -2.02%; in assay [2], -1.4%; in [3] it was 1.75%; in assay [4], -0.16%; in [5], 0.74%; in [6], 2.07%. For the same molecule, the inhibition in assay [7] was 1.35%; in [8], -3.78%; in assay [9], 0.16%; in assay [10], -1.57%; in assay [11], 1.17%; in [12], -1.06%. Besides, the inhibition is -1% in assay [13]; -1.26% in assay [14]; -0.68% in assay [15]; -1.4% in assay [16]; 2.84% in assay [17]; -1.83% in assay [18]. The inhibition in assay [19] is -1.4%; in assay [20] it was -2.1%.
With `COc1ccc(COc2ccc(Cc3cnc(N)nc3N)cc2OC)cc1`, the inhibition was 1.69% in assay [1]; 4.69% in assay [2]; 1.52% in [3]; 1.05% in assay [4]; 1.13% in [5]; 3.26% in assay [6]. Besides, the inhibition is 2.56% in assay [7]; 1.31% in assay [8]; -0.03% in [9]; 2.11% in assay [10]; 0.23% in assay [11]; 0.94% in [12]. For the same molecule, the inhibition was 2.56% in assay [13]; 0.95% in assay [14]; -0.58% in [15]; 2% in assay [16]; 1.96% in assay [17]; 0.61% in assay [18]. The figures for the inhibition in assay [19] and in [20] were 2.03% and -0.07%, respectively.

By inhibition is commonly meant the drop in the measured response relative to a control, in per cent.
